# Data as given in PubChem BioAssay (NCATS).
# Results filed as inconclusive are left out. Activity calls are given as the source filed them. Calls follow the shape of the dose curve; as a rule, active = well fitted inhibition curve with a large enough effect; inconclusive = small, poorly fitted or top-dose-only effect; inactive = flat fitted curve, though single readings scatter.
# Assay: qHTS to identify inhibitors of the type 1 interferon - major histocompatibility complex class I in skeletal muscle: primary screen against the NCATS Pharmaceutical Collection (AID 1347407)
# Conditions: human skeletal muscle cells, IFN-b-induced MHC-I HiBiT luminescence, 24 h; series mostly up to 45.9 µM; activity change, negative = inhibition: at the top concentration
# How it was run: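 Immortalized human myoblasts (C25cl48) with HiBiT knocked into endogenous HLA-B*08:01 were stimulated with 4 ng/ml IFN-beta and treated with compounds (8-point, 1:5, top 46 uM final) for 24 h at 37 C; HiBiT lytic luminescence read.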
# % is scaled to controls: 0 for no effect and ±100 for the full control effect.
row,SMILES,"activity change, negative = inhibition"
1,Cl/C(=C\n1cncn1)c1ccc(Cl)cc1Cl,0.386% (inactive)
2,CCCCN1C[C@H](O)[C@@H](O)[C@H](O)[C@H]1CO,-9.31% (inactive)
3,CC[C@]12CCCN3CCc4c(n(c5ccccc45)C(=O)C1)[C@@H]32,-29.3% (inactive)
4,CCCCCCCCOc1ccc(C(=O)c2ccccc2)c(O)c1,-9.96% (inactive)
5,Oc1ccccc1C=NCc1ccccc1,-3.69% (inactive)
6,O=C(O)CCc1nc2ccccc2[nH]1,1.31% (inactive)
7,OC[C@H]1O[C@@H]2O[C@H]3[C@H](O)[C@@H](O)[C@@H](O[C@H]4[C@H](O)[C@@H](O)[C@@H](O[C@H]5[C@H](O)[C@@H](O)[C@@H](O[C@H]6[C@H](O)[C@@H](O)[C@@H](O[C@H]7[C@H](O)[C@@H](O)[C@@H](O[C@H]8[C@H](O)[C@@H](O)[C@@H](O[C@H]1[C@H](O)[C@H]2O)O[C@@H]8CO)O[C@@H]7CO)O[C@@H]6CO)O[C@@H]5CO)O[C@@H]4CO)O[C@@H]3CO,15.2% (inactive)
8,CCN(CC)CCOC(=O)C1(c2ccccc2)CCCC1,1.02% (inactive)
9,N#CCC(=O)NN,-29% (inactive)
10,C[N+]1(C)CCC(=C(c2ccccc2)c2ccccc2)CC1,-6.49% (inactive)
11,CCc1nn(CCCN2CCN(c3cccc(Cl)c3)CC2)c(=O)n1CCOc1ccccc1,-10.4% (inactive)
12,COc1ccc(C(=O)c2ccccc2)c(O)c1,-3.97% (inactive)
13,CN1CCN(CCC(=O)N2c3ccccc3Sc3ccc(C(F)(F)F)cc32)CC1,-23.9% (inactive)
14,O=C(NC1CCN(CCc2c[nH]c3ccccc23)CC1)c1ccccc1,0.841% (inactive)
15,O=[N+]([O-])c1ccc(/C=N\O)o1,23.8% (inactive)
16,O=C(Oc1cccc2cccnc12)c1ccccc1,-0.7% (inactive)
17,CC(C)(C)NC[C@H](O)COc1cccc2c1CCCC2=O,5.82% (inactive)
18,Nc1ccc(S(=O)(=O)Nc2cnc3ccccc3n2)cc1,1.01% (inactive)
19,O=C(O)c1ccc(S(=O)(=O)N(Cl)Cl)cc1,-8.49% (inactive)

row,SMILES,"activity change, negative = inhibition"
1,CC(=O)Nc1ccc(OCC(O)CNC(C)C)cc1 (stereo not drawn),0.665% (inactive)
2,CN(C)CCC[C@@]1(c2ccc(F)cc2)OCc2cc(C#N)ccc21,-1.7% (inactive)
3,CCCCNC(=O)NS(=O)(=O)c1ccc(N)cc1,-12.4% (inactive)
4,CN(C)C(=O)Nc1ccc(Cl)c(Cl)c1,-6.33% (inactive)
5,OCCOCCN1CCN(C2=Nc3ccccc3Sc3ccccc32)CC1,7.02% (inactive)
6,COc1cc(NS(=O)(=O)c2ccc(N)cc2)ncn1,2.92% (inactive)
7,CCOC(=O)Nc1ccc2c(c1)N(C(=O)CCN1CCOCC1)c1ccccc1S2,-21.6% (inactive)
8,CCN1CCCC(OC(=O)C(c2ccccc2)c2ccccc2)C1 (stereo not drawn),3.99% (inactive)
9,CCCCN=C(N)N=C(N)N,1.89% (inactive)
10,CN1CCN(c2cc3c(cc2F)c(=O)c(C(=O)O)cn3-c2ccc(F)cc2)CC1,-9.9% (inactive)
11,NC(=O)C1(N2CCCCC2)CCN(CCCC(=O)c2ccc(F)cc2)CC1,4.99% (inactive)
12,CCCCC(CC)COC(=O)c1ccc(N(C)C)cc1 (stereo not drawn),3.45% (inactive)
13,Cc1cc(CC(=O)O)c(C)n1-c1ccc(Cl)cc1,-6.52% (inactive)
14,CCOC(=O)c1ccc(N)cc1,1.17% (inactive)
15,CC(=O)OCC1=C(C(=O)O)N2C(=O)[C@@H](NC(=O)CSc3ccncc3)[C@H]2SC1,-5.17% (inactive)
16,O=S(=O)(O)c1ccc(O)cc1,1.52% (inactive)
17,COc1cc(C(=O)NCc2ccc(OCCN(C)C)cc2)cc(OC)c1OC,-19.1% (inactive)
18,CCC1NC(=O)c2cc(S(N)(=O)=O)c(Cl)cc2N1 (stereo not drawn),-17.8% (inactive)
19,O=C(CCCN1CC=C(n2c(=O)[nH]c3ccccc32)CC1)c1ccc(F)cc1,-3.19% (inactive)
